The values that follow come from PubChem BioAssay AID1566 (Sanford-Burnham Center for Chemical Genomics, 2009).

Hit rate of the full screen: of about 290,000 compounds, about 1,800 (0.62%) were called active. What follows is part of a selection rich in actives, with near analogues and random picks from the rest. A number with no mark means an inactive call. Cut-off read from the data, not from the text of the source: active = inhibition above about 50%; inactive = the rest.

The test can be described thus: NOD2 signaling inhibitors, cell-based, luminescence, uHTS, HEK293 (AID 1566). As to conditions: HEK293 NOD2/NF-kB luciferase reporter, at 4 µM, hits give high values.
For `O=C(Nc1nccs1)c1ccc(N2CCOCC2)c([N+](=O)[O-])c1`, the inhibition is -39.7%.
The same measure for `CCOC(=O)Cc1ccc(NC(=O)c2ccccc2Br)cc1`: -12.2%; for `Nc1cc(=O)[nH]c(SCc2ccccc2Cl)n1`: 23.4%; for `O=C1CC(N2CCN(C/C=C/c3ccccc3)CC2)C(=O)N1Cc1cccs1` (stereo not drawn): 7.5%.
The same measure for `CC(=O)Nc1cccc2c1C(=O)N(c1cccc(OC(C)=O)c1)C2=O`: 17.8%; for `CCCSc1nnc(-c2c[nH]c3ccccc23)n1CC`: -33.8%; for `CCOC(=O)C1CCN(c2ncnc3c2cnn3-c2ccccc2)CC1`: 1.8%.
The same measure for `COc1ccc(Nc2cc(Nc3ccc(OC)cc3)ncn2)cc1`: -19.7%.
`CC(C)CN1CCN(CCCc2ccccc2)C(CCO)C1` (stereo not drawn): the inhibition is -35.5%.
Take `Cc1ccc2nc(C)c(CN3CCN(c4ccc([N+](=O)[O-])cc4Cl)CC3)n2c1`: the inhibition is 52.7% (active).
Under `O=C(c1ccc(S(=O)(=O)Cc2cc(F)ccc2F)c([N+](=O)[O-])c1)N1CCCC1` stands 3.3%; under `O=C1CCCN2N=C(SCC(=O)N3CCCCC3)SC2=N1`, 5.8%; under `Cc1csc2c(=O)sc(NC(=O)c3cccs3)nc12`, 25.6%.
For `O=C(c1ccc(Br)c([N+](=O)[O-])c1)N1CCN(Cc2ccccc2)CC1`, the inhibition is 10%.
With `CCOC(=O)c1c(C)[nH]c(C)c1C(=O)CSc1nc2ccccc2c(=O)n1-c1ccc(F)cc1`, the inhibition is -3.4%.
The same measure for `Cc1nc2ncnn2c(N2CCN(C(c3ccccc3)c3ccccc3)CC2)c1C`: 11.8%; for `CCCCn1c(-c2nn(C)c(C)c2Cl)n[nH]c1=S`: 19.7%; for `CCS(=O)(=O)C1=NN2C(=N)/C(=C\c3ccc(OS(=O)(=O)c4ccccc4)c(OC)c3)C(=O)N=C2S1`: 12.5%.
Take `Cc1nc2scc(C)n2c(=O)c1S(=O)(=O)NC(C)c1ccccc1` (stereo not drawn): the inhibition is 20.2%.
For `CCN(CC)c1nc2c(c(=O)[nH]c(=O)n2C)n1Cc1ccccc1Cl`, the inhibition was 5.7%.
The same measure for `COc1ccc(S(=O)(=O)Nc2ccc3c(c2)OCCO3)cc1OC`: 4%; for `C=CCSc1nc2ccccc2n1Cc1nnc(-c2cccs2)o1`: 8.9%.
Under `Cc1ccccc1S(=O)(=O)Cc1ccc(C(=O)N2CCN(c3ccccc3F)CC2)o1` stands 10.3%.
The same measure for `COc1ccc(C(=O)Nc2ccc(NC(=O)c3cnccn3)cn2)cc1`: -1.7%; for `O=C(O)c1cccc(NC(=O)c2cccc(S(=O)(=O)N3CCc4ccccc43)c2)c1`: -26.3%.
In the case of `COc1ccc(/C=N/N2C(=O)CSC2=S)cc1`, the inhibition is -23.8%.
The same measure for `Cc1ccc(NC(=O)CCSc2nnc3ccccn23)cc1`: 18.1%.
`NS(=O)(=O)c1ccc(CCNC(=O)c2ccc3ccccc3n2)cc1`: the inhibition is -17.8%.
The same measure for `Cc1cc(C(=O)CN2C(=O)c3ccccc3S2(=O)=O)c(C)n1-c1ccccc1`: 64.2% (active); for `Nc1nc(N2CCCCC2)nc2ccccc12`: -20.9%.
As for `COc1cc(C(=O)NCc2ccc(-c3nc4ccccc4s3)cc2)cc(OC)c1OC`, the inhibition is -72.3%.
Take `Cc1cc(NC(=O)CSc2ncnc3ccccc23)no1`: the inhibition was 20%.
The same measure for `CNC(=S)N1CCN(c2nc(-c3ccc(Cl)cc3)cs2)CC1`: 11.2%.
Under `CN=c1scc(-c2cccs2)n1/N=C/c1ccccc1O` stands 88.7% (active); under `CCn1c(SCC(=O)N2CCN(c3ccccc3)CC2)nnc1-c1c[nH]c2ccccc12`, 6.3%; under `Cc1cccc(NC(=O)Cn2c(O)c(N=NC(N)=S)c3ccccc32)c1`, -8.5%.
The same measure for `COc1ccc(NC(=O)c2cccc(N3C(=O)C4C5C=CC(C6CC56)C4C3=O)c2)cc1` (stereo not drawn): 9.4%.
With `O=C(NC1CCCc2ccccc21)c1ccc([N+](=O)[O-])cc1` (stereo not drawn), the inhibition is 1.7%.
The same measure for `Cc1c(CC(=O)N[C@@H](CCCNC(N)=O)C(=O)O)c(=O)oc2cc3oc4c(c3cc12)CCCC4`: 14.7%; for `COc1cccc(/C=N/Nc2ccc([N+](=O)[O-])cc2)c1O`: -64%.
Under `COc1ccc(N(CC(=O)Nc2ccc(C)c(C)c2)C2=NC3CS(=O)(=O)CC3S2)cc1` (stereo not drawn) stands 10.8%.
The same measure for `COc1ccc(-c2nn(-c3ccccc3)cc2/C=N/N2C(=O)CSC2=S)cc1`: 51.5% (active).
Take `O=C(CSc1nc(-c2ccco2)cc(C(F)(F)F)n1)N1CCSCC1`: the inhibition was 13.4%.
The same measure for `COC(=O)c1ncn(C2OC(COC(C)=O)C(OC(C)=O)C2OC(C)=O)n1` (stereo not drawn): 18.8%; for `COc1ccccc1-c1nc(C#N)c(N2CCN(c3ccccc3)CC2)o1`: -1.7%.
`N=C(N)SCc1cn(-c2ccccc2)nc1-c1ccc(Br)cc1`: the inhibition was 8.8%.
The same measure for `CCOC(=O)c1ccc2c(c1)nc(SCC(=O)c1ccco1)n2CC`: 8.2%.
Under `CCCCCCc1cc2cc(C(N)=O)c(=N)oc2cc1O` stands 1.5%; under `Brc1cc(Br)c2nc3c(cc2c1)CCC3`, 7.6%.
Under `O=C(c1ccccc1)c1cc([N+](=O)[O-])ccc1N1CCOCC1` stands 5.9%; under `c1cc2c(cc1C1=NNC(=NC3CC3)SC1)OCCO2`, 85.7% (active).
As to `Cc1ncc(CO)c(CNc2ccc(Oc3ccccc3)cc2)c1O`, the inhibition is 50.4% (active).
The same measure for `CCC(=O)Nc1cc2nn(-c3ccccc3)nc2cc1Cl`: -189%; for `COc1ccc(S(=O)(=O)N(CC(=O)NCc2ccccn2)Cc2ccccc2)cc1`: -13.2%.
As for `CC(=O)Nc1ccccc1OCC(=O)N(Cc1ccccc1)C(C)C`, the inhibition was 19.2%.
The same measure for `CC1CCc2sc3ncnc(N4CCN(C)CC4)c3c2C1` (stereo not drawn): 12.6%.
The same measure for `CC(C)=C(NC(=O)c1ccccc1)C(=O)NCc1ccccc1`: -7%; for `O=C(COc1ccc(Cl)cc1Cl)Nc1ccccn1`: 62.1% (active); for `CCN(CC)c1ccc2cc(C(C)=O)c(=O)oc2c1`: -9.9%.
Under `CN1C/C(=C/c2cccnc2)C(=O)/C(=C/c2cccnc2)C1` stands 10.1%; under `COC(=O)c1cccc(Cn2c(Cl)c(/C=N/Nc3ccccc3C)sc2=O)c1`, 10.1%; under `CCOC(=O)CSc1nc(C)c2ccccc2n1`, 3.1%.
Turning to `CC1CCCN(c2ncnc3c2cnn3-c2ccccc2)C1` (stereo not drawn), the inhibition is -14.2%.
On to `COc1ccc(-c2nc3c(c(SCC(=O)N4CCOCC4)n2)Cc2c(CO)cnc(C)c2O3)cc1`, for which the inhibition was 32%.
On to `Cc1c(C(=O)N2CCN(c3ccccc3)CC2)sc2ncnc(N3CCN(c4ccccn4)CC3)c12`, for which the inhibition is 39.4%.
The same measure for `CCN(CC)CCNC(=O)c1cc(S(=O)(=O)N2CCc3ccccc32)cn1C`: 27.1%; for `O=C(N/N=C/c1ccccc1O)C1CC(=O)N(c2ccc(Cl)cc2)C1` (stereo not drawn): 47.3%.
Under `Cc1nc2cc(N3CCCCC3)c(NC(=O)c3ccncc3)cc2c(=O)n1Cc1ccccc1` stands 10.5%; under `COc1ccc(-n2c(-c3ccc(C)cc3)n[nH]c2=S)cc1`, -6.4%; under `N#CC1=C(SCC(=O)Nc2ccc(C(=O)O)cc2)NC(=O)CC1c1ccco1` (stereo not drawn), -4.5%.
Under `COC(=O)c1c(NC(=O)c2ccc(OC(C)C)cc2)sc2c1CC(C)(C)NC2(C)C` stands 7.3%; under `COc1cc(NC(=O)CCS(=O)(=O)c2ccc3c(c2)n(C)c(=O)c(=O)n3C)cc(OC)c1`, -1.3%.
`C(=N\Nc1nc2ccccc2[nH]1)/c1ccc2c(c1)OCCO2`: the inhibition is -126%.
As to `O=C1c2ccccc2-n2c1nc1ccccc1c2=O`, the inhibition is 26.3%.
Under `COc1cccc(C(=O)NNC(=O)C(=O)Nc2ccc(C)cc2)c1` stands 4.6%; under `C=CCn1c(O)c(C=Nc2ccc(CN3CCCCC3)cc2)c(=O)[nH]c1=S`, 25.5%; under `Cc1ccc(C(=O)NNC(=O)c2ccc(NC(=O)C(C)(C)C)cc2)cc1`, 8.3%.
For the compound `Cc1ccc(-c2nc(-c3ccccn3)no2)cc1`, the inhibition is 84.3% (active).
On to `CCOC(=O)C1CCN(c2ncnc3c2cnn3-c2ccc(Cl)cc2)CC1`, for which the inhibition is 57.5% (active).
Regarding `O=C(CNC(=O)C1CCCCC1)NCc1ccco1`, the inhibition is -3%.
For `Cc1ccc(S(=O)(=O)Nc2ccc3nc(C)sc3c2)cc1`, the inhibition was 29.3%.
The same measure for `O=C(CSc1nc2ccccc2[nH]1)NCc1ccccc1`: -35%; for `CCc1ccc(N2CN(Cc3ccco3)CNC2=S)cc1`: 4.9%; for `CC(C)Nc1ncnc2ccc(Br)cc12`: 43%.
Under `CN1C(=O)C2(C(C#N)=C(N)N(c3cc(Cl)cc(Cl)c3)C3=C2C(=O)CC(C)(C)C3)c2ccccc21` (stereo not drawn) stands 48.4%; under `COc1ccc(/C=N/OCC(=O)Nc2nc3ccccc3s2)cc1OC`, -1.1%; under `O=C(CC(Nc1ccc(Cl)cc1Cl)C(=O)O)c1ccccc1` (stereo not drawn), 61.2% (active).
Under `CC1CN(CCOc2ccc(Cl)c(Cl)c2)CC(C)O1` (stereo not drawn) stands -27.9%; under `Cc1cc(NC(=O)CSc2nc3ccccc3c(=O)n2Cc2ccccc2)no1`, 9.6%.
For `CC(SCc1ccccc1)C(=O)NC1CCCC1` (stereo not drawn), the inhibition was -2.5%.
The same measure for `Cn1c(C(=O)N2CCN(c3ccc(F)cc3)CC2)cc2ccccc21`: 1.5%; for `COc1ccccc1NS(=O)(=O)c1cc(NC(=O)c2cc3ccccc3oc2=O)ccc1C`: -25.3%.
Consider `CC(C)c1ccc(NC(=O)c2ccccc2NC(=O)C2CC=CCC2C(=O)O)cc1` (stereo not drawn), for which the inhibition was -9.6%.
